In the library only some 4.5% were active in any assay of this set; here they are far more common.
DAX1 inh-1 = NR0B1 (DAX1) inhibition. HEK293 Gal4-DAX1 luciferase reporter, luminescence. inhibition, % at 6.75 µM. hit rate 0.99% among 340,000. AID 504766;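 active = inhibition above the mean over all tested compounds plus 3 SD, cut at about 4.2% in these data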;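 note: 0% = DAX1-transfected cells with DMSO and 100% = empty-vector control cells with DMSO; inhibition shows as a rise in luminescence from relieved DAX1 repression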
Target sequence (P51843 207-470 limits assumed): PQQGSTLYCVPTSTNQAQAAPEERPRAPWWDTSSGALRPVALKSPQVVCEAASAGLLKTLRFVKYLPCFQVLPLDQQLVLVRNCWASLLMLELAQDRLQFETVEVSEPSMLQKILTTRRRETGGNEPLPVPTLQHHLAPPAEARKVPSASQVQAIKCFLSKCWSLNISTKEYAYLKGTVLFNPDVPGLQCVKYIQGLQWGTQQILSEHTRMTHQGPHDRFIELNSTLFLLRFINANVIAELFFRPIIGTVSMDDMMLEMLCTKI
FXN GAA850 act = increases GAA850 frataxin promoter reporter activity; HEK293 lucGAA850 FXN promoter luciferase reporter, 24 h; percent of 10 µM SAHA response; activation, % at 6 µM; hit rate 0.56% among 360,000; AID 540364;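 active = activation above the average of all compounds screened plus 3 SD, cutoff fixed separately per campaign, cut at about 7.5% in these data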;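 note: 0% = DMSO wells and 100% = 10 µM SAHA wells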
hcDAF-12 act = activators of H. contortus DAF-12 nuclear receptor. hit rate 1.4% among 370,000. HEK293 hcDAF-12 lit1-tk-luc reporter, luminescence; 0% DMSO, 100% Δ7-dafachronic acid. activation, % at 6.8 µM;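 active = activation above the mean of all tested compounds plus 3 SD, cut at about 5.5% in these data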;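 note: 100% = response to 3 µM Δ7-dafachronic acid high control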
DAX1 inh-2 = blocks DAX1 repression of SF-1 activated StAR promoter; HEK293T StAR-luciferase reporter, SF-1/DAX-1 repression relief; inhibition, % at 6.8 µM; hit rate 1.1% among 370,000;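 active = inhibition above the mean over all tested compounds plus 3 SD, cut at about 3.6% in these data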;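 note: 0% = DAX-1 cells with DMSO and 100% = cells lacking DAX-1 with DMSO; higher inhibition means more luminescence from relief of DAX-1 repression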
hgDAF12 agonist = agonists of H. glycines DAF-12 nuclear receptor | HEK293 GAL4-hgDAF12 UAS-luciferase reporter, agonist luminescence; normalized to butyrate control | activation, % at 6.8 µM | hit rate 1.8% among 370,000 | AID 687014;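 active = activation above a cutoff set at the mean of all screened compounds plus 3 SD, cut at about 10% in these data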;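 note: 0% = DMSO wells and 100% = sodium butyrate wells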
ssDAF-12 act = activators of S. stercoralis DAF-12 nuclear receptor. HEK293 ssDAF-12/GRIP1 lit1-tk-luc reporter, luminescence; % of 3 µM dafachronic acid response. activation, % at 6.8 µM. hit rate 1% among 370,000. AID 652126;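 active = activation above the mean over all tested compounds plus 3 SD, cut at about 0.9% in these data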;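 note: 0% = DMSO-only wells and 100% = 3 µM delta7-dafachronic acid wells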
Starred values were filed as active, the others as inactive; nt = no result given.

SMILES | DAX1 inh-1 | FXN GAA850 act | hcDAF-12 act | DAX1 inh-2 | hgDAF12 agonist | ssDAF-12 act
O=C(O)c1nnsc1-c1csnn1 | -0.1 | 1.7 | -1.1 | -0.4 | 1.9 | -1.2
COc1cc(CCCN2CCNC[C@@H]2Cc2ccc(O)cc2)cc(OC)c1OC | 0.1 | 2.5 | 0.4 | 0.8 | 3.1 | 1.0*
Cc1ccc(NC(=S)N(CCN(C)C)Cc2cc3cccc(C)c3[nH]c2=O)cc1 | 0.1 | 0.2 | 5.3 | 0.5 | 0.4 | 1.7*
c1ccc(CCn2nnc(-c3ccc(N4CCOCC4)cc3)n2)cc1 | nt | nt | -2.9 | 0.1 | 3.2 | -0.8
COc1ccc(N=Cc2nc(-c3ccccc3)oc2OC(=O)c2ccccc2)cc1 | 0.8 | 5.2 | 5.5 | 3.7* | 11.9* | 0.6
CC(C)(C)NC(=O)C(c1ccccc1)n1c(=O)c(-c2ccccc2)nc2ccccc21 (stereo unspecified) | nt | nt | -0.2 | -1.1 | 1.2 | -0.7
COC(=O)[C@@H](Cc1ccccc1)NC(=O)NCCc1ccc(OC)c(OC)c1 | 4.3* | 0.5 | 0.4 | -0.6 | 1.8 | -0.9
CCN1CCCC1CNS(=O)(=O)c1ccc(F)c(Cl)c1 (stereo unspecified) | 4.4* | 1.4 | -1.6 | 0.1 | 3.7 | -0.9
Cc1ccccc1OCc1nc2ccccc2n1C | 1.8 | 3.4 | 3.7 | 1.5 | 11.0* | -0.4
C/C(=N\Nc1ccc([N+](=O)[O-])cc1)c1cc2ccccc2o1 | -0.1 | 2.6 | 6.4* | 0.3 | 3.7 | -1.3
O=C(Nc1nc(-c2ccccn2)cs1)c1ccc2c(c1)OCCO2 | 1.2 | -0.5 | 1.5 | 3.8* | 10.5* | -0.5
NC(=O)C1(Nc2ccc(-c3ccc(Cl)cc3)cc2)CCCC1 | -0.8 | 0.0 | 0.4 | -0.2 | 2.4 | -1.1
Cn1c(N)c(C(=O)Nc2ccccc2F)sc1=S | 0.8 | 1.5 | -1.0 | -0.1 | -1.5 | -1.0
NS(=O)(=O)c1ccc2nc(NC(=O)c3ccc(Br)o3)sc2c1 | 1.8 | 3.9 | -0.5 | 1.2 | 6.8 | -0.7
CCCC[C@H]1C2CC(OC(=O)Nc3ccc(C(F)(F)F)cc3)C(C2)[C@H]2CCCCN21 (stereo partly specified) | nt | nt | -2.3 | -0.2 | 2.8 | -1.3
CC(C)C(NC(=O)CN1C(=O)c2ccccc2S1(=O)=O)C(C)C | 5.0* | 0.6 | -0.7 | -0.1 | 2.2 | -1.1
Cc1ccnc(NS(=O)(=O)c2ccc3ccccc3c2)n1 | 0.3 | 0.5 | nt | nt | nt | nt
O=c1[nH]cnc2sc3c(c12)CCC3 | 1.6 | 1.3 | -0.8 | 0.3 | 1.6 | -2.1
CCCN1C(=O)S/C(=C/c2ccc(N3CCOCC3)o2)C1=O | 0.9 | 5.8 | 0.0 | -0.6 | -2.5 | -1.6
Cn1cccc1C(=O)NC1CCCCCC1 | 0.2 | 4.4 | 4.5 | 4.4* | 8.5 | -0.1
Cc1ccc(N2/C(=N/c3nc(C)cc(C)n3)NC(=O)CC2C(=O)O)cc1 (stereo unspecified) | -0.4 | 0.6 | 5.8* | 0.3 | 2.8 | 0.2
Fc1ccc(NC(=S)Nc2cccc(Cl)c2)cc1 | 1.1 | 0.7 | -1.5 | -0.2 | 0.7 | -1.2
Cc1[nH]nc(Nc2ccc(Br)cc2)c1[N+](=O)[O-] | 5.6* | 6.0 | 3.9 | 1.1 | 11.9* | 1.3*
CN(C)c1oc(-c2ccccc2)nc1C#N | 1.2 | 1.9 | -0.8 | -1.0 | 0.6 | -1.2
CSc1ccc(C(c2c(C(=O)O)[nH]c3ccccc23)c2c(C(=O)O)[nH]c3ccccc23)cc1 | 1.6 | 3.4 | 5.6* | 0.0 | -0.4 | -1.1
SMILES | DAX1 inh-1 | FXN GAA850 act | hcDAF-12 act | DAX1 inh-2 | hgDAF12 agonist | ssDAF-12 act
O=C(CNC(=O)c1ccco1)Nc1ccc2c(c1)OCCO2 | 0.0 | -5.2 | -1.7 | -0.8 | -3.3 | -1.4
Cc1ccc(Cl)cc1NC(=O)CCC(=O)Nc1cc(Cl)ccc1C | -0.4 | 1.3 | -1.9 | 0.5 | -1.9 | -0.8
O=C1Nc2ccccc2OC1CC(=O)N1CCOCC1 (stereo unspecified) | 6.0* | -0.1 | 2.5 | 0.9 | 2.8 | -0.7
COc1ccc(N/C=C/C(=O)c2ccc(C)cc2)c([N+](=O)[O-])c1 | 3.0 | 3.7 | 1.2 | 3.6* | 7.3 | 0.0
O=S(=O)(Nc1ccc(-c2cn3ccccc3n2)cc1)c1ccccc1 | 4.3* | 4.6 | 0.6 | 0.1 | 5.9 | -1.1
O=C(COc1ccccc1)NNc1nc2c(F)cccc2s1 | 3.0 | 0.0 | 3.0 | 0.0 | -3.5 | -0.3
COc1ccc(NC(=O)CN2C(=O)NC(C)(C3CC3)C2=O)cc1S(=O)(=O)N1CCOCC1 (stereo unspecified) | 0.7 | 0.6 | -1.1 | 1.3 | 2.9 | -1.1
Clc1cccc(Cc2c(-c3cccc(Br)c3)nc3ccc(Cl)cn23)c1 | nt | nt | 2.3 | 1.6 | 4.1 | -0.7
COc1ccc(Cc2c(-c3ccc(F)cc3)nc3ccc(C)cn23)c(C)c1 | nt | nt | 3.7 | 1.9 | 8.9 | 0.2
CCCCC[C@H](C)N1C[C@@H](COCc2ccccc2)Oc2cc(N3CC[C@H](N(C)C)C3)ccc2S1(=O)=O | nt | nt | 0.0 | 1.0 | 0.0 | -0.3
COc1cc(O)c(C(C)=O)c(CC(=O)O)c1 | -1.1 | -1.4 | -1.1 | 0.3 | -2.5 | 0.9*
O=C1c2nc3ccccn3c2C(=O)N1Cc1ccccc1 | 0.3 | 0.6 | 0.6 | 0.5 | 2.3 | 1.4*
CC(=O)CC[C@H]1CC[C@]2(CCCN(C(=O)c3ccno3)C2)O1 | nt | nt | -2.2 | -1.1 | -0.6 | -0.9
CCc1cccc2c1NC(=O)C21OCCO1 | 2.5 | 3.7 | 3.1 | -0.3 | 3.6 | 1.2*
CCOc1ccc(OCC)c(NC(=O)CSc2nnnn2CC)c1 | 4.3* | -0.8 | -2.2 | -0.2 | 0.4 | -1.0
O=C(Nc1ccc(Br)cc1)Nc1cnccn1 | 2.1 | 1.1 | -0.8 | -0.4 | 0.3 | -1.5
Cc1n[nH]c(=O)c2c(NC(=O)CSc3nn(-c4ccccc4)c(=S)s3)oc(C)c12 | 1.0 | -1.6 | 2.7 | -0.6 | -1.4 | 1.1*
Cc1cc(C(=O)OCC(=O)NCCc2ccccc2)c(C)o1 | 5.1* | 2.5 | 3.8 | -0.2 | -0.4 | -1.2
CCOC(=O)N/N=C(\C)c1ccc(-n2cnnn2)cc1 | 0.4 | 0.1 | 2.4 | 1.4 | 12.8* | -0.1
Cc1ccc2c(=O)cc(C(=O)NC3CCS(=O)(=O)C3)oc2c1C (stereo unspecified) | 1.6 | -0.6 | -1.8 | 1.6 | 0.7 | -0.8
Cc1ccc2c(c1)N(CCC(=O)NCCCN1CCCC1)C(=O)C(C)O2 (stereo unspecified) | -0.4 | 2.8 | 1.1 | 0.5 | 0.7 | -1.1
CCOC(=O)[C@@]12CCCC=C1N(CCc1ccc(Cl)cc1)C(=O)[C@H]2CC(=O)NCCc1ccccc1OC | nt | nt | 2.6 | -0.4 | 0.5 | -0.9
O=C(Nc1ccc(-c2cn3ccccc3n2)cc1)c1ccc(Cl)cc1 | -0.8 | -4.7 | -1.5 | -0.4 | -0.6 | -1.2
CC1CN(CC(=O)NN=C(c2ccccc2)c2ccccc2)CC(C)O1 (stereo unspecified) | 0.4 | 1.0 | -0.4 | 0.6 | -0.5 | -1.6

Screening results as filed in PubChem BioAssay.
